Drawing on PubChem BioAssay (NCATS), this text covers max response, outcome and Potency for 31 compounds.

Records with an inconclusive call do not appear. A number with no mark means an inactive call. The source made the active and inactive calls. Calls follow the shape of the dose curve; as a rule, active = well fitted inhibition curve with a large enough effect; inconclusive = small, poorly fitted or top-dose-only effect; inactive = flat fitted curve, though single readings scatter.
% is scaled to controls: 0 for no effect and ±100 for the full control effect; potency is read from the fitted curve at half-maximal effect.

For one experiment, the system named is CRL-7250. The experiment can be described thus: Cytotoxic Profiling of Annotated Libraries Using Quantitative High-Throughput Screening (AID 1296008). Also: nearly all actives have a fitted effect of over 60% in size. The note with it: Five cell lines viability, CellTiter-Glo ATP luminescence, 48-72 h; max response: active compounds read low. Put shortly:
(§1)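 Compounds were pin-transferred onto cells and incubated 48 or 72 hr at 37 degree Celsius, 95% humidity. CellTiter-Glo was added, plates sat 10 min at room temperature, then ATP-coupled luminescence was imaged as the viability read-out.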
Background: Cellular ATP, detected with luciferase, serves as a proxy for viable cell number.
On to `N=C(N)N`, for which the max response was -5.46%.
As for `CC(=O)SCC(CC(=O)c1ccc(C)cc1)C(=O)O` (stereo not drawn), the max response was 2.17%.
Take `CO[C@@]1(NC(=O)Cc2cccs2)C(=O)N2C(C(=O)O)=C(COC(N)=O)CS[C@@H]21`: the compound was classed as inactive.
Take `Cc1c(N)c(=O)n(-c2ccccc2)n1C`: the max response is 4.52%.
On the same count and under the same terms, to `CN1CC(=O)N/C1=N/C(=O)Nc1cccc(Cl)c1` belongs 2.65%.
Take `CCCCCCCCCCCCOCCO`: the max response is -9.14%.
On the same count and under the same terms, to `Nc1ccc([N+](=O)[O-])cc1O` belongs -25%; to `CC1(C)[C@@H](O[C@H]2O[C@H](C(=O)O)[C@@H](O)[C@H](O)[C@H]2O[C@@H]2O[C@H](C(=O)O)[C@@H](O)[C@H](O)[C@H]2O)CC[C@]2(C)[C@H]3C(=O)C=C4[C@@H]5C[C@@](C)(C(=O)O)CC[C@]5(C)CC[C@@]4(C)[C@]3(C)CC[C@@H]12`, -24.4%.
The same measure, in the same setting: in the case of `CNC(=O)c1c(I)c(NC(=O)CCCCC(=O)Nc2c(I)c(C(=O)O)c(I)c(C(=O)NC)c2I)c(I)c(C(=O)O)c1I` it was -5.95%.
Same read-out and setting: in the case of `C/C(=N\O)c1ccc(OCC(=O)N2CCCCC2)cc1` it was -1.81%.
Regarding `CC(=O)c1ccc(OCC(=O)N2CCCCC2)cc1`, the max response is 2.04%.
As to `CCCCCCCC/C=C/C(=O)O`, the compound was called inactive.
For the compound `CC(C)OC(=O)c1cc(C(=O)OC(C)C)cc([N+](=O)[O-])c1`, the compound was classed as inactive.
For `Nc1ccc(O)c([N+](=O)[O-])c1`, the max response was 4.51%.
With `CC(=O)O[C@H]1C[C@@]2(C)[C@@H](C[C@@H](O)[C@H]3[C@@]4(C)CC[C@@H](O)[C@@H](C)[C@@H]4CC[C@@]32C)/C1=C(\CCC=C(C)C)C(=O)O`, the call was inactive.
`O=C(O)CC1CC(c2ccccc2)=NO1` (stereo not drawn): the max response is -3.03%.
Regarding `Fc1ccc2[nH]c(CN3CCN(c4ccccn4)CC3)cc2c1`, the max response was -22.3%.
Consider `O=C(Nc1ccc2c(c1)CCN(Cc1ncn[nH]1)C2)c1ccccc1-c1ccc(C(F)(F)F)cc1`, for which the max response was -23.1%.
Turning to `CC1(C)S[C@@H]2[C@H](NC(=O)[C@H](N)c3ccc(O)cc3)C(=O)N2[C@H]1C(=O)O`, the max response was -12.2%.
On the same count and under the same terms, in the case of `C#CC1(O)CC[C@H]2[C@@H]3CCC4=CCCC[C@@H]4[C@H]3CC[C@@]21C` (stereo partly drawn) it was -8.11%; in that of `COc1ccnc2c1CCCCC2S(=O)c1nc2ccccc2[nH]1` (stereo not drawn), -8.92%.
Turning to `COC(=O)c1nc(Cl)c(Cl)nc1N`, the Potency is 5.31 µM (active).
With `CN(C)CCn1nnnc1SCC1=C(C(=O)O)N2C(=O)[C@@H](NC(=O)Cc3csc(N)n3)[C@H]2SC1`, the max response is -7.23%.
In the case of `Cc1onc(-c2c(F)cccc2Cl)c1C(=O)N[C@@H]1C(=O)N2[C@@H]1SC(C)(C)[C@@H]2C(=O)O`, the max response is -6.01%.
As for `CC(C(=O)O)c1ccc(C(=O)c2ccccc2)s1` (stereo not drawn), the call was inactive.
For `N=C1N=C(N)c2cc3ccccc3cc21`, the Potency was 17.2 µM (active).
On to `O=C(O)Cc1ccc2c(c1)C(=O)c1ccccc1CO2`, for which the result was inactive.
For the compound `CC(C(=O)O)c1ccc2c(c1)[nH]c1ccc(Cl)cc12` (stereo not drawn), the max response is 2.04% and the outcome was inactive.
As to `CC(C)(C)c1nnc(NS(=O)(=O)c2ccc(N)cc2)s1`, the max response was 2.87%.
For `C[N+]1(C)[C@@H]2CC(OC(=O)[C@H](CO)c3ccccc3)C[C@H]1[C@@H]1O[C@@H]12` (stereo partly drawn), the compound was classed as inactive.
Take `O=[N+]([O-])c1ccc(CNc2nc(NCc3cccc(C(F)(F)F)c3)nc3nc[nH]c23)cc1`: the max response is -5.54%.

The subject of a further experiment is HEK293. The experiment is described as above. Particulars: Five cell lines viability, CellTiter-Glo ATP luminescence, 48-72 h; max response: active compounds read low. Put shortly:
as §1
For `N=C(N)N`, the outcome was inactive.
On the same count and under the same terms, to `CC(=O)SCC(CC(=O)c1ccc(C)cc1)C(=O)O` (stereo not drawn) belongs “inactive”; to `CO[C@@]1(NC(=O)Cc2cccs2)C(=O)N2C(C(=O)O)=C(COC(N)=O)CS[C@@H]21`, “inactive”.
In the case of `Cc1c(N)c(=O)n(-c2ccccc2)n1C`, the max response was -1.84%.
As for `CN1CC(=O)N/C1=N/C(=O)Nc1cccc(Cl)c1`, the call was inactive.
On to `CCCCCCCCCCCCOCCO`, for which the max response is -2.23%.
In the case of `Nc1ccc([N+](=O)[O-])cc1O`, the max response was -27.4%.
The same measure, in the same setting: to `CC1(C)[C@@H](O[C@H]2O[C@H](C(=O)O)[C@@H](O)[C@H](O)[C@H]2O[C@@H]2O[C@H](C(=O)O)[C@@H](O)[C@H](O)[C@H]2O)CC[C@]2(C)[C@H]3C(=O)C=C4[C@@H]5C[C@@](C)(C(=O)O)CC[C@]5(C)CC[C@@]4(C)[C@]3(C)CC[C@@H]12` belongs -5.35%.
The same measure, in the same setting: in the case of `CNC(=O)c1c(I)c(NC(=O)CCCCC(=O)Nc2c(I)c(C(=O)O)c(I)c(C(=O)NC)c2I)c(I)c(C(=O)O)c1I` it was -10.9%.
Take `C/C(=N\O)c1ccc(OCC(=O)N2CCCCC2)cc1`: the max response was 2.8%.
Turning to `CC(=O)c1ccc(OCC(=O)N2CCCCC2)cc1`, the max response was -3.89%.
On the same count and under the same terms, to `CCCCCCCC/C=C/C(=O)O` belongs 0.673%; to `CC(C)OC(=O)c1cc(C(=O)OC(C)C)cc([N+](=O)[O-])c1`, 4.1%.
Still for that read-out and setting: to `Nc1ccc(O)c([N+](=O)[O-])c1` belongs -8.71%.
Same read-out and setting: in the case of `CC(=O)O[C@H]1C[C@@]2(C)[C@@H](C[C@@H](O)[C@H]3[C@@]4(C)CC[C@@H](O)[C@@H](C)[C@@H]4CC[C@@]32C)/C1=C(\CCC=C(C)C)C(=O)O` it was -11.3%; in that of `O=C(O)CC1CC(c2ccccc2)=NO1` (stereo not drawn), 0.396%.
As to `O=C(Nc1ccc2c(c1)CCN(Cc1ncn[nH]1)C2)c1ccccc1-c1ccc(C(F)(F)F)cc1`, the Potency is 23.1 µM (active).
Turning to `CC1(C)S[C@@H]2[C@H](NC(=O)[C@H](N)c3ccc(O)cc3)C(=O)N2[C@H]1C(=O)O`, the result was inactive.
For the compound `C#CC1(O)CC[C@H]2[C@@H]3CCC4=CCCC[C@@H]4[C@H]3CC[C@@]21C` (stereo partly drawn), the compound was called inactive.
Consider `COc1ccnc2c1CCCCC2S(=O)c1nc2ccccc2[nH]1` (stereo not drawn), for which the max response was -19.1%.
Consider `COC(=O)c1nc(Cl)c(Cl)nc1N`, for which the Potency was 0.841 µM (active).
Consider `CN(C)CCn1nnnc1SCC1=C(C(=O)O)N2C(=O)[C@@H](NC(=O)Cc3csc(N)n3)[C@H]2SC1`, for which the max response is -4.49%.
Take `Cc1onc(-c2c(F)cccc2Cl)c1C(=O)N[C@@H]1C(=O)N2[C@@H]1SC(C)(C)[C@@H]2C(=O)O`: the call was inactive.
Take `CC(C(=O)O)c1ccc(C(=O)c2ccccc2)s1` (stereo not drawn): the max response was 0.794%.
Take `N=C1N=C(N)c2cc3ccccc3cc21`: the Potency is 19.3 µM (active).
With `O=C(O)Cc1ccc2c(c1)C(=O)c1ccccc1CO2`, the max response is -3.93%.
For the compound `CC(C(=O)O)c1ccc2c(c1)[nH]c1ccc(Cl)cc12` (stereo not drawn), the max response was -1.79% and the compound was called inactive.
Regarding `CC(C)(C)c1nnc(NS(=O)(=O)c2ccc(N)cc2)s1`, the max response is -1.6%.
As to `C[N+]1(C)[C@@H]2CC(OC(=O)[C@H](CO)c3ccccc3)C[C@H]1[C@@H]1O[C@@H]12` (stereo partly drawn), the outcome was inactive.
As to `O=[N+]([O-])c1ccc(CNc2nc(NCc3cccc(C(F)(F)F)c3)nc3nc[nH]c23)cc1`, the max response was -22%.
